Consider 47 compounds from the supplement of paper PMC9399229.

The structures appear in SMILES notation. Structures can show the parent of a compound that is named as a salt. ± gives the standard deviation of the averaged measurements. Whole data set: some 1,900 compounds, median “relative cell viability (CellTiter-Glo), compound alone” near 1, cut for the lowest 2% near 0.16. What follows is part of a selection rich in the lowest values, with near analogues and random picks from the rest.

For this assay, the system named is Hep3B. The assay is described as follows: relative cell viability (CellTiter-Glo), compound alone (fraction); higher = more viable cells (less growth inhibition). Conditions: cabozantinib 0 µM; 4 days. Background: In ATP-based viability assays light output follows the ATP content of the culture.
`COc1ccc2cccc(CCNC(C)=O)c2c1` [Agomelatine]: the relative cell viability was found to be 1.1 ± 0.097.
The figure for `CC(=O)Nc1ccc(NC(=S)NC(=O)c2ccc(C(C)(C)C)cc2)cc1` [Tenovin-1] is 0.269 ± 0.0096.
Then `CC1(C)CC[C@]2(NC(=O)C(C)(F)F)CC[C@]3(C)[C@H](C(=O)C=C4[C@@]5(C)C=C(C#N)C(=O)C(C)(C)[C@@H]5CC[C@]43C)[C@@H]2C1` [Omaveloxolone (RTA-408)], with 0.206 ± 0.0087; and `COc1cc(N2CCN(C)CC2)ccc1Nc1nccc(-c2cn(C)c3cnccc23)n1`, with 1.05 ± 0.027.
The figure for `CC(=O)N1CCN(CCOc2ccc(C3CCN(C4=Nn5c(nnc5C(F)(F)F)CC4)CC3)cc2)CC1` is 1.3 ± 0.037; for `CNc1cc(-c2cccc(Cl)c2Cl)nc(N)n1` it is 1.1 ± 0.021.
In turn, `Cc1[nH]nc2ccc(-c3cncc(OC[C@@H](N)Cc4ccccc4)c3)cc12` registered a relative cell viability of 0.123 ± 0.0016.
Then `Cn1nc(C(C)(C)C)cc1C(=O)N[C@@H](Cc1cccc(Cl)c1)C(=O)NCC#N` [Cathepsin Inhibitor 1], with 1.151 ± 0.011; and `O=C(NCc1ccc(Oc2ccccc2)cc1)c1nc(-c2cc(Br)c(O)c(Br)c2)no1`, with 1.13 ± 0.022; and `Cn1cc(CNCC2CCN(c3ncc(C(=O)NO)cn3)CC2)c2ccccc21`, with 0.163 ± 0.029.
The figure for `O=C(NC1CC1)c1cc(-c2cccs2)on1` [Isoxazole 9 (ISX-9)] is 1.13 ± 0.015.
Then `O=C(O)C(S)=Cc1c[nH]c2ccc(F)cc12`, with 1.27 ± 0.013.
In turn, `Cc1cc(C)c(CNC(=O)c2cc(-c3ccc(N4CCN(C)CC4)nc3)cc3c2c(C)cn3C(C)C)c(=O)[nH]1` yielded a relative cell viability of 1.078 ± 0.0077.
Then `O=C(/C=C/c1ccc(O)cc1)c1ccc(O)cc1O` [Isoliquiritigenin], with 0.904 ± 0.33.
Take `O=c1[nH]c(=O)n(C2CC(O)C(CO)O2)cc1Br` (configuration not stated) [Bromodeoxyuridine (BrdU)]: the relative cell viability was found to be 1.04 ± 0.082.
As for `CN(C)Cc1ccc(S(=O)(=O)n2ccc(/C=C/C(=O)NO)c2)cc1` [Resminostat], the relative cell viability came to 0.781 ± 0.029.
The figure for `CCCCc1nc2cc(/C=C/C(=O)NO)ccc2n1CCN(CC)CC` [Pracinostat (SB939)] is 0.155 ± 0.046; for `Cc1ccc(S(=O)(=O)c2ccc([N+](=O)[O-])o2)cc1` it is 0.2656 ± 0.0026.
Then `O=[N+]([O-])c1cn2c(n1)OC[C@@H](OCc1ccc(OC(F)(F)F)cc1)C2`, with 1.05 ± 0.064; and `COC(=O)CC[C@H](NC(=O)[C@H](CC(=O)OC)NC(=O)OCc1ccccc1)C(=O)N[C@H](C(=O)N[C@@H](CC(=O)OC)C(=O)CF)C(C)C`, with 1.25 ± 0.12.
The figure for `CC(C)(Cc1ccc2ccccc2c1)NC[C@@H](O)COc1cccc(Cl)c1C#N` is 1.09 ± 0.051; for `O=C(NCC1(c2nc(-c3ccccc3)cs2)CCOCC1)c1cccc(-c2noc(C(F)(F)F)n2)c1` it is 1.1 ± 0.12.
Turning to `O=C(Nc1cccc(Cl)c1)c1ccccn1`, the relative cell viability was 0.9222 ± 0.0036.
`Clc1ccc(NN=C(c2ccccc2)c2ccccn2)nc1`: the relative cell viability amounted to 0.0829 ± 0.0081.
In turn, `COc1ccc(CCc2nc3cc(-c4c(C)noc4C)ccc3n2C[C@H](C)N2CCOCC2)cc1Cl` returned a relative cell viability of 0.925 ± 0.092.
The figure for `CNC(=O)[C@H](Cc1c[nH]c2ccccc12)NC(=O)[C@@H](CC(=O)NO)CC(C)C` [Ilomastat (GM6001, Galardin)] is 1.05 ± 0.021; for `Cc1ccc(NC(=O)c2ccc(CN3CC[C@H](N(C)C)C3)c(C(F)(F)F)c2)cc1Nc1nccc(-c2cncnc2)n1` [Bafetinib (INNO-406)] it is 1.13 ± 0.047; for `CCCN1CCCC[C@H]1C(=O)Nc1c(C)cccc1C` [Ropivacaine HCl] it is 1.02 ± 0.075.
The figure for `CC[C@@H](C)Nc1cc(C(=O)N[C@H]2C[C@H]3CC[C@@H](C2)N3c2ccc(C(=O)C3CC3)cn2)c(C)cc1C(N)=O` is 0.213 ± 0.014; for `O=C(O)Cn1nnc(-c2cc(N3CCC(Oc4cc(F)ccc4Br)CC3)no2)n1` it is 1.05 ± 0.024; for `CC(C)(C)c1cc(/C=C(\C#N)C(N)=S)cc(C(C)(C)C)c1O` [Tyrphostin AG 879] it is 1.04 ± 0.053.
In turn, `FC(F)(F)Oc1ccc2nc(-c3ccc(OCCOCCOc4ccc(-c5nc6ccc(OC(F)(F)F)cc6[nH]5)nc4)cn3)[nH]c2c1` had a relative cell viability of 0.708 ± 0.0018.
The compound `O=C(/C=C/c1ccc(CN(CCO)CCc2c[nH]c3ccccc23)cc1)NO` [LAQ824 (Dacinostat)] had a relative cell viability of 0.124 ± 0.015.
On to `OCc1c[nH]c2ccccc12` [Indole-3-carbinol], for which the relative cell viability worked out at 1.007 ± 0.0087.
For `O=C(O)CCCc1c[nH]c2ccccc12` [3-Indolebutyric acid (IBA)], the relative cell viability stood at 1.11 ± 0.1.
The figure for `COc1cc(C(=O)N2CCC(N3CCN(C)CC3)CC2)ccc1Nc1ncc2c(n1)N(C)c1ccccc1C(=O)N2C` is 1.02 ± 0.019.
Then `Cc1cc(F)c(Nc2ncnc3cc(OCc4ccccc4)ccc23)cc1O`, with 1.17 ± 0.027; and `CC(C)C[C@H](NC(=O)[C@H](Cc1ccccc1)NC(=O)c1cnccn1)B(O)O` [Bortezomib (PS-341)], with 0.329 ± 0.066.
The figure for `CC(C)C[C@H](NC(=O)[C@H](CCc1ccccc1)NC(=O)CN1CCOCC1)C(=O)N[C@@H](Cc1ccccc1)C(=O)N[C@@H](CC(C)C)C(=O)[C@@]1(C)CO1` [Carfilzomib (PR-171)] is 0.193 ± 0.016; for `COc1ccc(C[C@H](NC(=O)[C@H](C)NC(=O)CN2CCOCC2)C(=O)N[C@@H](Cc2ccccc2)C(=O)[C@@]2(C)CO2)cc1` it is 0.1525 ± 0.00028; for `CC(NC(=O)C(Cc1ccccc1)NC(=O)OCc1ccccc1)C(=O)CF` (configuration not stated) it is 0.951 ± 0.043.
For `COC(=O)[C@H](Cc1ccccc1)NC(=O)[C@@H](N)CC(=O)O` [Aspartame], the relative cell viability is 1.09 ± 0.15.
Then `COC[C@H](NC(=O)c1cnc(C)s1)C(=O)N[C@@H](COC)C(=O)N[C@@H](Cc1ccccc1)C(=O)[C@@]1(C)CO1` [Oprozomib (ONX 0912)], with 0.123 ± 0.005; and `CC(C)N(C[C@H]1O[C@@H](n2cnc3c(N)ncnc32)[C@H](O)[C@@H]1O)[C@H]1C[C@@H](CCc2nc3cc(C(C)(C)C)ccc3[nH]2)C1`, with 1.12 ± 0.029.
Then `C[C@H]1O[C@@H](O[C@H]2[C@@H](O)C[C@H](O[C@H]3[C@@H](O)C[C@H](O[C@H]4CC[C@@]5(C)[C@H](CC[C@@H]6[C@@H]5C[C@@H](O)[C@]5(C)[C@@H](C7=CC(=O)OC7)CC[C@]65O)C4)O[C@@H]3C)O[C@@H]2C)C[C@H](O)[C@@H]1O` [Digoxin], with 0.0999 ± 0.0026; and `C[C@H]1Oc2cc(cnc2N)-c2c(nn(C)c2C#N)CN(C)C(=O)c2ccc(F)cc21`, with 1.12 ± 0.049; and `Cn1cc(C2=C(c3cn(CCCSC(=N)N)c4ccccc34)C(=O)NC2=O)c2ccccc21` [Ro 31-8220 Mesylate], with 1.05 ± 0.1.
